# Paper PMC7862700, “An all-to-all approach to the identification of sequence-specific readers for epigenetic DNA modifications on cytosine”
# What was measured:
# Assay in all cases: DAPPL (digital affinity profiling via proximity ligation, sequencing); 10 mM Tris-HCl pH 7.5, 50 mM NaCl, 1 mM DTT, 4% glycerol, room temperature, 30 min; GST-TFs on glutathione beads, 16-mer random dsDNA library, 0.1% formaldehyde crosslink after washing; high values mean tight binding
# Details in all cases: protein: recombinant; tags: N-terminal GST; dsDNA, one strand shown
# [1] = biological target: T1, ELK1 (Homo sapiens, UniProt P19419 1-428)
# T1 sequence: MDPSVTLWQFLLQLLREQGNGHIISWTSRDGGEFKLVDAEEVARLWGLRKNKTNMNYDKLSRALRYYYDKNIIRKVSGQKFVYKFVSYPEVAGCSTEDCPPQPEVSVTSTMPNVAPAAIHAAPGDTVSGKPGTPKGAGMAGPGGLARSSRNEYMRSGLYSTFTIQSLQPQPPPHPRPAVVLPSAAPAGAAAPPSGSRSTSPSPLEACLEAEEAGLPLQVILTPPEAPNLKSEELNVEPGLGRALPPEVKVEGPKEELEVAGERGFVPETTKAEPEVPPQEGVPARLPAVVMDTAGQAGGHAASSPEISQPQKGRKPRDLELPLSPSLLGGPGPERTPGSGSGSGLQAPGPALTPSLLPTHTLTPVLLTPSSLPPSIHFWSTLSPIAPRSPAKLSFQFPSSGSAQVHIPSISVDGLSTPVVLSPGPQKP
# Procedure, shortened: (§1)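 Pools were built from human transcription factors expressed in yeast as GST fusions, captured on glutathione beads and DNA-barcoded, along with a tag-only sample. Incubation with 200 nmole of a 16-mer random double-stranded DNA library lasted 30 min at room temperature in Tris/NaCl/DTT/glycerol buffer, and was followed by washing, 0.1% formaldehyde crosslinking, proximity ligation, PCR amplification and Illumina NextSeq500 sequencing. Binding signal is the quotient of each hexamer's read frequency for a factor and its frequency for the tag-only sample.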
# [2] = biological target: T2, GABPA (Homo sapiens, UniProt Q06546 1-454)
# T2 sequence: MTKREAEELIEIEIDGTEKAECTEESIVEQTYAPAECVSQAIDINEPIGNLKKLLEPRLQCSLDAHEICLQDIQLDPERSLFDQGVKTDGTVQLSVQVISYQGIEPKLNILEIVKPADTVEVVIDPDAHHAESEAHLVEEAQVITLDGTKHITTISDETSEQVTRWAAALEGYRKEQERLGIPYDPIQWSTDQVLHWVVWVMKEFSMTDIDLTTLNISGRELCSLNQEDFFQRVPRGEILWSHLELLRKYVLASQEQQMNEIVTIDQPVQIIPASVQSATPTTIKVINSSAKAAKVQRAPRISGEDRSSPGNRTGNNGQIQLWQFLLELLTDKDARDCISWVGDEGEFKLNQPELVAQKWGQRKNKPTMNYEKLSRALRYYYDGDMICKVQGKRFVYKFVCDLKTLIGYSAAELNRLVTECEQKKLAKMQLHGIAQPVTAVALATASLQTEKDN
# Procedure, shortened: as §1
# [3] = biological target: T3, ERG (Homo sapiens, UniProt P11308 1-479)
# T3 sequence: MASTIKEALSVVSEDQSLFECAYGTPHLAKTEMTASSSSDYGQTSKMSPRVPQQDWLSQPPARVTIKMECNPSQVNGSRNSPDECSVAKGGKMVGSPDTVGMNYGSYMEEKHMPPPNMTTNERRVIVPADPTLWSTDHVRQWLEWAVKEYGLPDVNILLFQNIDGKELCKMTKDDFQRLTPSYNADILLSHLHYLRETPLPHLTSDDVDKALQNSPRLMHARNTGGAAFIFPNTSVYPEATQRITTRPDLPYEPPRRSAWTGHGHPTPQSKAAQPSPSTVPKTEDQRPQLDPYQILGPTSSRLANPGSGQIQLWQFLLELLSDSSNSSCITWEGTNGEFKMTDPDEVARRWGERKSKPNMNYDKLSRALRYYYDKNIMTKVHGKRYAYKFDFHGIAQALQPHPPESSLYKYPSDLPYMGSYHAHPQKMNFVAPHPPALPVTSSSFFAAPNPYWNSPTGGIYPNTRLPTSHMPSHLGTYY
# Procedure, shortened: as §1
# [4] = biological target: ELF1 (Homo sapiens, UniProt P32519 1-619)
# ELF1, sequence (P32519 whole entry): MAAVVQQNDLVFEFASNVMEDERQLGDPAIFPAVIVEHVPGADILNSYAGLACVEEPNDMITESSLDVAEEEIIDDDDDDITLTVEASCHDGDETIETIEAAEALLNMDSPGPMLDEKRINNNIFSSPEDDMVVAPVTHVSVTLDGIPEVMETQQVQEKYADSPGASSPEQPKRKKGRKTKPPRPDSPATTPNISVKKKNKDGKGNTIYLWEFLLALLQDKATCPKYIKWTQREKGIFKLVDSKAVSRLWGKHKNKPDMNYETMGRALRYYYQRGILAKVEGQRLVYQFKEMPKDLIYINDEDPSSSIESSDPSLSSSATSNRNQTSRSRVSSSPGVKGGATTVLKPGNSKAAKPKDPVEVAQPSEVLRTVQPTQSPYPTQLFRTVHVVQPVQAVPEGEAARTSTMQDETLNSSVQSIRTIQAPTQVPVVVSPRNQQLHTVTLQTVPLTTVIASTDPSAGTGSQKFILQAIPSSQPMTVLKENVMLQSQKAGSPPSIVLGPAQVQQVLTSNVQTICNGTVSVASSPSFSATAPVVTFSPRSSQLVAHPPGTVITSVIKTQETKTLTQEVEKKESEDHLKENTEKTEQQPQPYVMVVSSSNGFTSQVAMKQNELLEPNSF
# Procedure, shortened: as §1
# [5] = biological target: T4, EHF (Homo sapiens, UniProt Q9NZC4 1-300)
# T4 sequence: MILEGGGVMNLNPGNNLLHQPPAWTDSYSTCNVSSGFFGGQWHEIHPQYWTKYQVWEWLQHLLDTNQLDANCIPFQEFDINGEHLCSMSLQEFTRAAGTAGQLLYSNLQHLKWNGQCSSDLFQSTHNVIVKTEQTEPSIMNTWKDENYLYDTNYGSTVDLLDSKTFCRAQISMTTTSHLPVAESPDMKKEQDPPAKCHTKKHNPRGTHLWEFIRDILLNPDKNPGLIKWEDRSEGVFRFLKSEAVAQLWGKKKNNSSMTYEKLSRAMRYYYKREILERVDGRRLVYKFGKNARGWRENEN
# Procedure, shortened: as §1
# [6] = biological target: T5, FEV (Homo sapiens, UniProt Q99581 1-238)
# T5 sequence: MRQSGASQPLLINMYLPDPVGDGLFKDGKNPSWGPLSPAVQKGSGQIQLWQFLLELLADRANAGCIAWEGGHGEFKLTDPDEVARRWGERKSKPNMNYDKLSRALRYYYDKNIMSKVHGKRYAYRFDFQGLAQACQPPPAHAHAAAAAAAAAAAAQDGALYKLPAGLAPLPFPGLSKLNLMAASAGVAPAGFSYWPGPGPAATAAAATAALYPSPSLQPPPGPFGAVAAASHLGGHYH
# Procedure, shortened: as §1
# [7] = biological target: ETV5 (Homo sapiens, UniProt P41161 1-510)
# ETV5, sequence (P41161 whole entry): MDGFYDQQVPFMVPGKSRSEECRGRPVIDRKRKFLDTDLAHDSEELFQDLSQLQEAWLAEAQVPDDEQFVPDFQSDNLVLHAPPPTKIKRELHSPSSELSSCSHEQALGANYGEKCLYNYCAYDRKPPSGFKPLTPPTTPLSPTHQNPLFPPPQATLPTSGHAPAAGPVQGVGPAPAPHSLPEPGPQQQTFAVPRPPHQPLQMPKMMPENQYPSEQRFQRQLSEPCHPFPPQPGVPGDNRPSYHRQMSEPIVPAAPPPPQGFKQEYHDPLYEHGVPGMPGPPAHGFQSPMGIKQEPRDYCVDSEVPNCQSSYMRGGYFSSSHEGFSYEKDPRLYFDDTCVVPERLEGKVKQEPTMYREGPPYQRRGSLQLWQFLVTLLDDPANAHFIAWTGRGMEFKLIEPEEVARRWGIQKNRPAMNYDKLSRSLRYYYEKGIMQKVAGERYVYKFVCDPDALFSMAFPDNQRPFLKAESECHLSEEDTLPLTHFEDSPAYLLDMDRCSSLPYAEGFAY
# Procedure, shortened: as §1
# [8] = biological target: ELF4 (Homo sapiens, UniProt Q99607 1-663)
# ELF4, sequence (Q99607 whole entry): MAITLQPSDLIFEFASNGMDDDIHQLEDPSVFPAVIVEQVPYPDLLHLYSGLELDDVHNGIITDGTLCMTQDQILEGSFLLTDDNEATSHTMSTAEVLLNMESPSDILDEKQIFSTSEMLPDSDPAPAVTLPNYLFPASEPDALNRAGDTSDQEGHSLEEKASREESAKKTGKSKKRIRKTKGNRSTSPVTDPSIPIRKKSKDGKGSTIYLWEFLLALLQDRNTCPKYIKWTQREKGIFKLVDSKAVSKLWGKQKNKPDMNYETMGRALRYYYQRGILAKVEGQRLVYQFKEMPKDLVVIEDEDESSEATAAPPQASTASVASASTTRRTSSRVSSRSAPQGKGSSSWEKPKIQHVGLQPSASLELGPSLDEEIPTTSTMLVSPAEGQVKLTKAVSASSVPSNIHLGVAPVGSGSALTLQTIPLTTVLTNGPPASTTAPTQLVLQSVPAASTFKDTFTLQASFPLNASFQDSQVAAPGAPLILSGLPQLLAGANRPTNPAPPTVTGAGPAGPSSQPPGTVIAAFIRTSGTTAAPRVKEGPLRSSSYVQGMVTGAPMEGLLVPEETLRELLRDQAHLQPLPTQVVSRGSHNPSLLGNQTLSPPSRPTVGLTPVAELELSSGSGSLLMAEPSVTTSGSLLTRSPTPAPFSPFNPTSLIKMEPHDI
# Procedure, shortened: as §1
# [9] = biological target: T6, ELK4 (Homo sapiens, UniProt P28324-2 1-405)
# T6 sequence: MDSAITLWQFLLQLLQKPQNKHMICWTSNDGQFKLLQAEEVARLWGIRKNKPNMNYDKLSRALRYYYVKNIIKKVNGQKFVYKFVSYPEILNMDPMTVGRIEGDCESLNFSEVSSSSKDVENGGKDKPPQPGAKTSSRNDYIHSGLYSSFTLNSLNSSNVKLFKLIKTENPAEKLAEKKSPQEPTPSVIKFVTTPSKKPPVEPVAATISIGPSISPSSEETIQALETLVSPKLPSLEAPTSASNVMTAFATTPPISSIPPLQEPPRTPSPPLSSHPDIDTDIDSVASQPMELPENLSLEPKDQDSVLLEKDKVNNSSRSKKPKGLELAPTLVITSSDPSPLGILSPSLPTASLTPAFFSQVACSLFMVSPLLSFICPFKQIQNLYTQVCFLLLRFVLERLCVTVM
# Procedure, shortened: as §1
sequence,measurement,setting,value
TCATGT,binding signal,[1],"1.17 fold enrichment (6-mer frequency, TF over GST control)"
same,binding signal,[2],"1.11 fold enrichment (6-mer frequency, TF over GST control)"
same,binding signal,[3],"1.1 fold enrichment (6-mer frequency, TF over GST control)"
same,binding signal,[4],"1.15 fold enrichment (6-mer frequency, TF over GST control)"
same,binding signal,[5],"1.02 fold enrichment (6-mer frequency, TF over GST control)"
same,binding signal,[6],"1.05 fold enrichment (6-mer frequency, TF over GST control)"
same,binding signal,[7],"1.16 fold enrichment (6-mer frequency, TF over GST control)"
same,binding signal,[8],"1.1 fold enrichment (6-mer frequency, TF over GST control)"
same,binding signal,[9],"1.08 fold enrichment (6-mer frequency, TF over GST control)"
